Test results: the supplement of paper PMC11628255, “Interference of metal ions on the bioluminescent signal of firefly, Renilla, and NanoLuc luciferases in high-throughput screening assays” (Frontiers in Chemistry, 2024)
± gives the standard deviation of the averaged measurements.

Tested on: NanoLuc luciferase (NLuc)
Assay: residual bioluminescent signal relative to negative (DMSO) control; higher = less interference (more residual luciferase signal)
Description: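 Purified luciferase (FLuc 10 nM + 10 uM D-luciferin; NLuc 10 pM + 10 uM furimazine; RLuc 50 pM + 2 uM coelenterazine) in 384-well plates; metal salt pre-incubated with enzyme 10 min at RT, substrate added and luminescence read after 10 min. Signal normalised to plate DMSO negative control (% N_VALUE = x/mean neg *100); triplicate wells at 0.01, 1 and 5 mM salt.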

[1] = metal salt concentration 0.01 mM, HEPES conditions (100 mM HEPES, 0.1% BSA, pH 7.5)
[2] = metal salt concentration 0.01 mM, screening conditions (PBS, 0.1% BSA, pH 7.4)
[3] = metal salt concentration 1 mM, HEPES conditions (100 mM HEPES, 0.1% BSA, pH 7.5)
[4] = metal salt concentration 1 mM, screening conditions (PBS, 0.1% BSA, pH 7.4)
[5] = metal salt concentration 5 mM, HEPES conditions (100 mM HEPES, 0.1% BSA, pH 7.5)
[6] = metal salt concentration 5 mM, screening conditions (PBS, 0.1% BSA, pH 7.4)

SMILES	residual bioluminescent signal [1] [%]	residual bioluminescent signal [2] [%]	residual bioluminescent signal [3] [%]	residual bioluminescent signal [4] [%]	residual bioluminescent signal [5] [%]	residual bioluminescent signal [6] [%]
O=C([O-])[O-].[K+].[K+] [potassium carbonate]	91.3 ± 2.9	100 ± 4	92.1 ± 8.9	97.6 ± 3	95.6 ± 1.7	96.6 ± 3.6
[Cl][Pt-2]([Cl])([Cl])[Cl].[K+].[K+] [potassium tetrachloroplatinate(II)]	91.45 ± 0.79	99.8 ± 2.3	8.06 ± 0.51	7.81 ± 1.1	7.52 ± 0.31	5.07 ± 0.66
[Cl][Fe]([Cl])[Cl] [iron(III) chloride]	90.2 ± 4	93 ± 3	0.54 ± 0.37	53.4 ± 2.6	0.188 ± 0.081	0.189 ± 0.24
O.O.O.O.O.O.O.O=S(=O)([O-])[O-].[Mg+2] [magnesium sulfate]	91 ± 1.1	97.44 ± 0.7	99 ± 1.7	95.09 ± 0.87	107 ± 3.1	95.5 ± 2.1
CC#N.CC#N.CC#N.CC#N.F[B-](F)(F)F.[Cu+] [tetrakis(acetonitrile)copper(I) tetrafluoroborate]	92.6 ± 2.9	90 ± 3	0.251 ± 0.095	0.838 ± 0.074	0.149 ± 0.095	0.354 ± 0.31
O.O.O.O.O.O.O.O.O.O.O=S(=O)([O-])[O-].[Na+].[Na+] [sodium sulfate]	96 ± 3.7	96.8 ± 5	96.8 ± 4	96 ± 4.3	98.4 ± 1.1	95.6 ± 4.4
O=C([O-])[O-].[Cs+].[Cs+] [caesium carbonate]	99.36 ± 0.78	98.8 ± 6.6	96.5 ± 3.1	102 ± 3	91.4 ± 3.5	92.2 ± 2.9
